Compounds without any hit were thinned out: in the full panel of roughly 83,000, 20% have a hit.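 Negative percent growth values reflect cell death: -40 means 40% of the cells present at the start died, and -100 means all died.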 A number with no mark means an inactive call. Activity calls are given as the source filed them. Rule for the calls: active = growth percent below 10; inactive = the rest.

For the experiment, the system named is NCI-H23 lung. Description: NCI-60 one-dose screen, 48 h (100 = growth as untreated, 0 = no growth, -100 = all killed). The note with it: 10 µM unless noted.
Turning to `CCOc1cc2ncc(C#N)c(Nc3ccc(F)c(Cl)c3)c2cc1NC(=O)/C=C/CN(C)C`, the growth was -28.5% (active).
To `CCN(CC)CCNC(=O)c1c(C)[nH]c(/C=C2\C(=O)Nc3ccc(F)cc32)c1C` belongs 21.4%; to `COc1ccc2c(CCC(c3ccccc3)c3ccccc3)c3[n+](cc2c1OC)CCc1cc2c(cc1-3)OCO2`, 0.765% (active); to `C[C@@H](Oc1cc(-n2cnc3ccc(CN4CCN(C)CC4)cc32)sc1C(N)=O)c1ccccc1C(F)(F)F`, 32.9%.
Consider `CC(C)=CCc1cc2c(cc1O)C1=C(C(=O)C3=C(NCCS3(=O)=O)C1=O)C(C=C(C)C)O2` (stereo not drawn), for which the growth is 25.7%.
For the molecule `CC(N)C(Cc1ccc(Cl)cc1)c1ccc(Cl)cc1` (stereo not drawn), the growth is 92.8%.
Then `Clc1nc(Cl)c2ncn(CC#CCn3cnc4c(Cl)nc(Cl)nc43)c2n1`, with 38.6%.
As to `O=C(Cc1ccc(-c2ccc(OCCN3CCOCC3)cc2)cn1)NCc1ccccc1`, the growth was 29%.
As to `Cc1nc(NC(=O)N2CCC[C@H]2C(N)=O)sc1-c1ccnc(C(C)(C)C(F)(F)F)c1`, the growth was 57.9%.
`COc1ccc2c(CCCc3ccc(Cl)cc3Cl)c3[n+](cc2c1OC)CCc1cc2c(cc1-3)OCO2`: the growth is -12.2% (active).
`Cc1c(Cn2c(C)nc3c(C(=O)O)cc(N4CCOCC4)cc32)cccc1C(F)(F)F`: the growth was 105%.
As to `COc1cc2nccc(Oc3ccc(NC(=O)C4(C(=O)Nc5ccc(F)cc5)CC4)cc3)c2cc1OC`, the growth is 14.4%.
As for `C=CCCCC(=O)CCC(=O)OCC1O[C@@H](O[C@@H]2C(O)[C@@H](OC(C)=O)C(C)O[C@H]2O[C@H](CC=C)CCCCC)C(O)[C@@H](OC(=O)/C(C)=C/C)[C@@H]1OC(=O)/C=C/c1ccccc1` (stereo partly drawn), the growth is 35.3%.
Take `O=c1[nH]ccc2c(S(=O)(=O)N3CCCNCC3)cccc12`: the growth is 78.5%.
Turning to `CC1(C=O)NC(=O)NC1=O` (stereo not drawn), the growth was 105%.
Consider `Cc1ccc(NC(=O)c2ccc(CN3CC[C@H](N(C)C)C3)c(C(F)(F)F)c2)cc1Nc1nccc(-c2cncnc2)n1`, for which the growth is 13.2%.
Consider `O=C(Nc1cccc(Cl)c1)Nc1ncc(CCNc2ncnc3ccsc23)s1`, for which the growth was 30.6%.
On to `Cn1ccnc1C(=O)/C=C/c1ccc(CC(=O)Nc2ccc(Br)cc2)cc1`, for which the growth is 24.5%.
To `CNC(=O)c1nn(C)c2c1C(C)(C)Cc1cnc(Nc3ccc(N4CCN(C)CC4)cc3)nc1-2` belongs 2.37% (active).
In the case of `CNc1ncc2cc(-c3cc(NC(=O)NCCC(C)(C)C)c(F)cc3C)c(C)nc2n1`, the growth was 12.8%.
To `Cc1cc(C(=O)Nc2cc(Oc3ccc4nc(NC(=O)C5CC5)cn4n3)ccc2C)n(C)n1` belongs 24.7%; to `O=C(Cc1ccc(/C=C/C(=O)c2ncc[nH]2)cc1)Nc1ccc(Br)cc1`, 34.8%.
On to `CCc1ccc(C2=C(O)C(=O)C(c3ccc(CC)cc3)=C(O)C2=O)cc1`, for which the growth is -17.4% (active).
In the case of `CNC(=O)c1cccc2cc(Oc3ccnc4cc(OCC5(N)CC5)c(OC)cc34)ccc12`, the growth was 63.9%.
`CCCCN1CCCC[C@@H]1C(=O)N[C@H](C(=O)N(C)[C@H](CCc1nc(C(=O)N[C@@H](Cc2ccccc2)C[C@H](C)C(=O)OC)cs1)C(C)C)C(C)C`: the growth is 59.7%.
To `COc1cnc2c(c1)C(=O)c1c-2n(CCCN2CCC(N)CC2)c(=O)c2cc([N+](=O)[O-])ccc12` belongs 38.4%.
In the case of `C=CC(=O)Nc1cc2c(Nc3ccc(F)c(Cl)c3)ncnc2cc1OCCCN1CCOCC1`, the growth was -54.4% (active).
On to `NC(=O)c1c(OCc2c(F)cc(Br)cc2F)nsc1NC(=O)NCCCCN1CCCC1`, for which the growth is 21.2%.
On to `CCc1nc2ccc(Cc3ccc(C(=O)NO)cc3)cc2c(=O)n1CCc1ccccc1`, for which the growth was -67.9% (active).
Consider `Cc1cc(N(CCNc2ccnc3cc(Cl)ccc23)Cc2ccc3c(c2)OCO3)nc(N2CCN(C)CC2)n1`, for which the growth is 56.6%.
In the case of `Cc1ccc2oc(=O)cc(-c3cc(-c4cc5ccccc5oc4=O)nc(N)c3C#N)c2c1`, the growth was 62.7%.
For `Cc1[nH]c(/C=C2\C(=O)Nc3ccc(F)cc32)c(C)c1C(=O)NC[C@H](O)CN1CCOCC1`, the growth was 27.1%.
Take `O=C(Nc1cn[nH]c1-c1nc2ccc(CN3CCOCC3)cc2[nH]1)NC1CC1`: the growth is 23.5%.
Consider `O=C1CSC(c2c(F)cccc2Cl)N1NC(=O)C(O)(c1ccccc1)c1ccccc1` (stereo not drawn), for which the growth is 98.7%.
To `O=C1C=CC2(NN=C(c3ccccc3)N2c2cccc(Cl)c2)C(Cl)=C1` (stereo not drawn) belongs 85.9%; to `Cc1ccc(N=C2CSc3nnc(-c4csc5c4CCCC5)n3N2)cc1`, 41%.
In the case of `Cc1cc(-c2cc(OC(=O)c3ccccc3)ccc2Cl)cc2nnc(Nc3ccc(OCCN4CCCC4)cc3)nc12`, the growth is 78.9%.
Regarding `Cc1cc(O)cc(-c2c(-c3ccnc(-c4cccnc4)c3)cnn2C)c1`, the growth was 93.6%.

These data come from PubChem BioAssay (NCI).
